# Assay outcomes from PubChem.
# In the library only some 8% were active in any assay of this set; here they are far more common.
# HCV inhibitor: qHTS Assay for Inhibitors of Hepatitis C Virus (HCV); hit rate 3.4% among 340,000; Huh7.5.1 HCVcc-Cre infection, luciferase reporter, 44 h; AID 651820, 2012; Potency, µM (highest dose often 41.8 µM), for the others: top-dose activity change, negative = inhibition, hits mostly inhibitors; active = well fitted inhibition curve with a large enough effect; inconclusive = small, poorly fitted or top-dose-only effect, or another doubt; inactive = no such curve, though single readings can be large or run the other way; note: potency is the fitted concentration of half-maximal effect; % is set by controls: 0 for no effect and ±100 for the full control effect
#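 Cells (1,000/well) were plated 4 h before compound, then infected with HCVcc-Cre virus (~0.5 moi). After 44 h further culture, infection was read as luciferase luminescence following a 15 min substrate incubation at room temperature.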
# HCMV inh: qHTS Assay for inhibitors of the human cytomegalovirus (HCMV). HFF cells, HCMV-luciferase reporter, 72 h; stronger effect = lower value. activity change, negative = inhibition, % at 57.5 µM. hit rate 4.5% among 410,000; in the data active = activity change below about -60%; inconclusive = no clear call, values can overlap the other calls; inactive = above about -39%; note: % is set by controls: 0 for no effect and ±100 for the full control effect
#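 Two-dose cell screen: HFF monolayers treated with compounds and infected with luciferase-expressing HCMV at 1 PFU/cell, 72 h at 37C, then lysed for luciferase measurement.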
# LASV entry inh: qHTS for Inhibitors of binding or entry into cells for Lassa Virus | Lassa virus pseudotype entry inhibition, cell reporter | AID 540256, 2011 | Potency, µM (doses to about 37.9 µM), for inactives: top-dose activity change, negative = inhibition, actives largely listed as inhibitors | hit rate 1.2% among 300,000; calls by dose curve; tested in HEK293 cells; note: potency is the fitted concentration of half-maximal effect; % is set by controls: 0 for no effect and ±100 for the full control effect; nearly all actives have a fitted effect of over 50% in size
# FMDV antiviral: High Throughput Screening for Foot and Mouth Disease Virus Antivirals. hit rate 1.2% among 410,000. FMDV antiviral cell-based qHTS. Potency, µM (titrated, usually from 57.9 µM), inactives show at the highest dose activity change, negative = inhibition, most hits filed as inhibitors. AID 1159524, 2015; calls by dose curve; tested in HEK293T cells; note: read-out not given here; potency is the fitted concentration of half-maximal effect; % is set by controls: 0 for no effect and ±100 for the full control effect; nearly all actives have a fitted effect of over 45% in size
# MARV entry inh: qHTS for inhibitors of binding or entry into cells for Marburg Virus; Marburg virus pseudotyped entry inhibition, cell reporter; hit rate 1.8% among 300,000; AID 540276, 2011; Potency, µM (highest dose often 37.8 µM), for inactives: top-dose activity change, negative = inhibition, hits mostly inhibitors; calls by dose curve; tested in HEK293 cells; note: potency is the fitted concentration of half-maximal effect; % is set by controls: 0 for no effect and ±100 for the full control effect
# SARS PLpro yeast-1: qHTS of Yeast-based Assay for SARS-CoV PLP; S. cerevisiae expressing SARS-CoV PLpro, growth rescue; Potency, µM (series often up to 32.9 µM), inactives show at the highest dose activity, positive = growth rescue, actives largely listed as activators; hit rate 0.19% among 330,000; calls by dose curve; note: potency is the fitted concentration of half-maximal effect; 0% is about no effect; nearly all actives have a fitted effect of over 55% in size
# SARS PLpro yeast-2: qHTS of Yeast-based Assay for SARS-CoV PLP: Hit Validation; calls only; hit rate 19% among 1,000; shares compounds with SARS PLpro yeast-1; AID 652038, 2013; yeast expressing SARS-CoV PLpro, growth phenotype rescue; call rule not given here
# The depositor's hits bear a star; i = inactive; u = inconclusive; x = no result given; + = active, no number; [ ] = dose if it differs, or a comment.
SMILES,HCV inhibitor,HCMV inh,LASV entry inh,FMDV antiviral,MARV entry inh,SARS PLpro yeast-1,SARS PLpro yeast-2
CC(C)(C)c1nnc(N/N=C/c2cc(Br)ccc2O)n(N)c1=O,u,-101*,u,22µM*,u,x,i
O=C(CN1CCN(c2ncccn2)CC1)Nc1ccccc1-n1cccc1,3%,-21,-16%,x,u,14µM*,i
CCOC(=O)/C(C#N)=C\c1cn(C)c2ccccc12,5%,25,16%,9%,-7%[14.2 µM],-1%,x
CC(C)(C)CNCc1ccccc1NC(=O)OC(C)(C)C,x,-13,x,x,x,x,x
COc1ccc(C=CNC(=O)Cc2ccc(OC)c(OC)c2)cc1,x,x,x,x,24%[14.2 µM],x,x
CCOc1ccc(NC(=O)CCCOc2cc(=O)n(C)c3ccccc23)cc1,u,23,12%[46.1 µM],3%,4%[46.1 µM],u,+
CCCCNC(=O)C(NC(=O)c1ccc(C(F)(F)F)cc1)C(=O)c1ccccc1 (centres undefined),x,17,x,-8%,x,x,x
CCOc1ccc(-n2c(C)cc(/C=N/NC(=O)C(N)=O)c2C)cc1,u,-16,-20%,2%,1%[46.1 µM],-2%,x
CN1C(=O)SC(Nc2cccc3ccccc23)C1=O (centres undefined),-4%,-12,-7%,1%,6%,13µM*,i
O=C(COc1ccc(S(=O)(=O)N2CCOCC2)cc1Cl)NC1CCCCC1,13%,8,-20%,-8%,3%,-1%,x
CCOc1ccc(Nc2oc(-c3ccc(COc4ccc(C)cc4)o3)nc2C#N)cc1,x,-20,-9%[46.1 µM],20%,-22%[46.1 µM],x,x
COc1ccc(NC(=O)CN(C)C(=O)c2ccc(S(=O)(=O)N3CCOCC3)cc2)cc1,x,-8,x,-25%,x,x,x
C=CCN1CCC23c4c5ccc(O)c4OC2/C(=N/N=C2\CCC4(O)C6Cc7ccc(O)c8c7C4(CCN6CC=C)C2O8)CCC3(O)C1C5 (centres undefined),x,x,x,21%,x,x,x
CN(C)c1ccc(/C=N\NC(=S)SCN2C(=O)C3CCC(C)(C2=O)C3(C)C)cc1 (centres undefined),u,-13,u,16%,-15%[46.1 µM],13µM*,+
CCC1C(c2ccccc2)=CCC(C(=O)O)C1C (centres undefined),16%,0,0%[46.1 µM],-15%,-9%[46.1 µM],x,x
CN(C)c1cc[n+](CC(=O)Nc2ccc([N+](=O)[O-])cc2Cl)cc1,14%,-32,-2%,-16%,-15%,-4%,x
COCCCn1c(-c2cccc(Cl)c2)nc2c1c(=O)[nH]c(=O)n2Cc1ccccc1,-26%,-32,u,-12%,-1%[46.1 µM],1%,x
CCNc1ccc(C(=O)N/N=C/c2c(C)nn(-c3ccccc3)c2N2CCCC2)cc1[N+](=O)[O-],u,71,1%,u,9%,3%,x
COc1ccc(-c2nn(-c3ccccc3)cc2/C=N/NC(=O)c2ccc3c(c2)OCO3)cc1,x,x,x,x,2%,3%,x
CCc1ccccc1NC(=O)CN(C)C(=O)c1cc(C2CC2)nc2c1cnn2C(C)C,-24%,5,x,-4%,x,-3%,x
Cn1cnc(CCNC(=O)[C@@H]2[C@@H](CO)[C@@H]3Cn4c(cccc4=O)[C@H]2N3C(=O)Nc2ccccc2)c1,x,-6,x,x,x,x,x
Cc1nc2c3ccccc3nc(SCC(=O)N3CC(C)CC(C)C3)n2n1 (centres undefined),6%,-15,-3%,-8%,u,-4%,x
COCCCNC(=O)c1sc2nc(C)c(C(=O)Nc3ccc(C)cc3C)c(-c3ccc(Br)cc3)c2c1N,x,-18,-25%[46.1 µM],-29%,u,x,x
COc1c(F)cccc1C1=CC(=O)C[C@H](c2ccc(F)cc2)C1,x,18,x,-12%,x,x,x
CCOC(=O)c1sc(NC(C)=O)nc1C,-25%,21,-15%,x,u,-3%,x
COc1ccc(/C=C(\C#N)C(=O)OCC(=O)NCc2ccc(Cl)cc2)cc1,-3%,x,0%,x,0%,u,i
O=C(Cn1ncc2c([nH]c3ccccc32)c1=O)Nc1cc(F)ccc1F,x,-19,-10%[46.1 µM],15%,x,x,x
